# Where “and” joins values, the source holds several entries; their conditions need not be identical. Identical values can stand only once. Records with an inconclusive call do not appear. Calls of active or inactive are those of the source. The call rests on the fitted dose curve; in most records, active means well fitted curve in the direction sought with a large enough effect; inconclusive means small, poorly fitted or top-dose-only effect, or another doubt; inactive means no such curve, though single readings can be large or run the other way.
# Molecular target: Lysosomal acid glucosylceramidase (Homo sapiens) (UniProt P04062)
# Sequence (P04062 whole entry N409S): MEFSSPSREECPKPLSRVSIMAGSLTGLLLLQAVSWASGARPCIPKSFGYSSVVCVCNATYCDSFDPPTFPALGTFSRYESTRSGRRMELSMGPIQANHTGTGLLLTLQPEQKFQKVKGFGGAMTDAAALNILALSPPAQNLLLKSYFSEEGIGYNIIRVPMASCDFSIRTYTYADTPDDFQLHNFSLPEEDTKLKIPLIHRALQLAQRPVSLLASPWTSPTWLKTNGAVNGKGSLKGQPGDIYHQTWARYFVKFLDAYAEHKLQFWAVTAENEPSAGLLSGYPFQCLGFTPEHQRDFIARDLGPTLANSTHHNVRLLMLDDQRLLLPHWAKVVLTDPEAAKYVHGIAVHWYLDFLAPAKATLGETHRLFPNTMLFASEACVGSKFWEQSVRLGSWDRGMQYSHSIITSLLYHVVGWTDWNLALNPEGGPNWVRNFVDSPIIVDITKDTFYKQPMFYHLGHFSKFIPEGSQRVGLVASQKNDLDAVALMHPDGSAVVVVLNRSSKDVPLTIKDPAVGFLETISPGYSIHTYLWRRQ
# Assay: qHTS Assay for Inhibitors and Activators of N370S glucocerebrosidase as a Potential Chaperone Treatment of Gaucher Disease: Primary Screen Confirmation;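 on activity change, negative = inhibition: 0% = enzyme with DMSO and -100% = no enzyme basal signal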
# Conditions: N370S glucocerebrosidase enzyme activity, fluorogenic substrate; series mostly up to 54 µM; activity change, negative = inhibition: at the top concentration
# Text: NIH Chemical Genomics Center [NCGC]
# NIH Molecular Libraries Probe Production Centers Network [MLPCN]
# Assay Submitter (PI): Wei Zheng
# Glucocerebrosidase (GC) catalyzes the hydrolysis of beta-glucocerebroside to glucose and ceramide in lysosomes. Mutations in the glucocerebrosidase gene result in Gaucher disease, an autosomal recessive lysosomal storage disorder. Many of the mutations encountered in patients with Gaucher disease are missense alterations that may cause misfolding, decreased stability and/or mistrafficking of this lysosomal protein. […] These inhibitors include iminosugar analogs and three non-iminosugar inhibitors identified from a previous HTS of 62,000 compounds with the wild type recombinant enzyme. However, the enhancement of enzyme activity by the chaperone action of an enzyme inhibitor must be balanced against the direct inhibition of the enzyme. An enzyme activator could also function as a chaperone by binding to the enzyme and helping to correct its misfolding and mistrafficking. While activators for GC have not yet been identified, they may have better therapeutic potential than inhibitors. Therefore the discovery and development of chemical activators may provide a new strategy for the chaperone therapy.
# We have optimized a new assay using N370S mutant GC derived from the spleen of a Gaucher patient. […] In addition, the MLPCN compound library has expanded, which increases the chance of finding new and better probes.
# NCGC Assay Protocol Summary:
# This is a fluorogenic enzyme assay with 4-methylumbelliferyl-beta-D-glucopyranoside as the substrate and N370S glucocerebrosidase from human spleen homogenate as the enzyme preparation. Upon the hydrolysis of this fluorogenic substrate, the resulting product, […] which can be detected by a standard fluorescence plate reader. Data were normalized to the controls for basal activity (without enzyme) and 100% activity (with enzyme). The AC50 values were determined from concentration-response data modeled with the standard Hill equation.
# Assay buffer: 50 mM citric acid (titrated with potassium phosphate to pH 5.0), 100 mM potassium chloride, 10 mM sodium chloride, 1 mM magnesium chloride, 0.01% Tween-20.
# 1536-well assay protocol:
# (1) Add 2 ul/well of spleen homogenate (27 ug final)
# (2) Add 23 nL compounds in DMSO solution. The final titration was 0.5 nM to 58 uM.
# (3) Add 2 ul of substrate (1 mM final)
# (4) Incubate at 37C for 40 min.
# (5) Add 2 ul stop solution (1M NaOH and 1M Glycine mixture, pH 10)
# (6) Detect the assay plate in a ViewLux plate reader (PerkinElmer) with Ex=365 nm and Em=440nm.
# Keywords: Glucocerebrosidase, beta-glucosidase, Gaucher Disease, pharmacological chaperone, chaperone therapy, high throughput screening, glucocerebrosidase inhibitor, MLSMR, MLSCN, NIH Roadmap, qHTS and NCGC
# Potency means the concentration at half of the fitted maximal effect.
SMILES,Potency,"activity change, negative = inhibition"
Cc1cc(C)cc(N(CC(=O)Nc2cccc(C)c2C)S(=O)(=O)c2c(C)[nH]c(=O)[nH]c2=O)c1,3.26 µM (active),–
CCOc1ccc(N(CC(=O)Nc2ccc(C)cc2)S(=O)(=O)c2c(C)[nH]c(=O)[nH]c2=O)cc1,11.2 µM (active),–
Cc1cccc(S(=O)(=O)N2CCN(c3nc(-c4cccs4)nc4ccccc34)CC2)c1,2.01 µM (active),–
O=S(=O)(c1ccc2c(c1)OCO2)N1CCN(c2nc(-c3cccs3)nc3ccccc23)CC1,0.291 µM (active),–
Clc1ccccc1-c1nccc(NCc2ccccc2)n1,8.91 µM (active),–
C#CCOCCOCCOCCNc1nc(N2CCN(C(=O)CCCCCCCCCCNC(=O)[C@H](CCCCN)n3cc(CCCC(=O)O)nn3)CC2)nc(N2CCN(C(=O)CCCCCCCCCCNC(=O)[C@H](CCCN=C(N)N)n3cc(C[C@@H](C)CC)nn3)CC2)n1,8.19 µM (active),–
Cc1ccc(S(=O)(=O)N2CCCN(c3nc(-c4cccs4)nc4ccccc34)CC2)cc1,5.66 µM (active),–
O=S(=O)(c1ccc2c(c1)OCCO2)N1CCN(c2nc(-c3ccccc3)nc3ccccc23)CC1,3.2 µM (active),–
COc1ccc(NC(=O)Nc2cccc(C)n2)c(OC)c1,–,18.6% (inactive)
CC(C)(C)C(=O)OCCNc1nc(-c2cccs2)nc2ccccc12,1.46 µM (active),–
O=S(=O)(c1ccc(OC(F)(F)F)cc1)N1CCN(c2nc(-c3cccs3)nc3ccccc23)CC1,2.91 µM (active),–
O=S(=O)(c1ccc(Cl)cc1)N1CCN(c2nc(-c3cccs3)nc3ccccc23)CC1,1.46 µM (active) and 1.13 µM (active) and 1.63 µM (active),–
O=S(=O)(c1cnc2ccccc2c1)N1CCN(c2nc(-c3cccs3)nc3ccccc23)CC1,0.897 µM (active),–
Cc1cc(C)nc(NC(=O)Cc2ccc(Cl)cc2)c1,–,-22.5% (inactive)
CCCCNC(=S)NCCCN(Cc1ccc(Cl)c(Cl)c1)c1ccc(Br)cn1,–,-6.05% (inactive)
CCCCNC(=S)NCCCc1cnc[nH]1,–,-23.1% (inactive)
S=C(NCCCc1cnc[nH]1)NCCCN(CCc1ccccc1)c1ccc(Br)cn1,2.25 µM (active),–
CCN1CCN(C(=O)CCN(CC(C)C)c2nc(-c3cccs3)nc3ccccc23)CC1,20.2 µM (active),–
N#Cc1ccccc1S(=O)(=O)N1CCN(c2nc(-c3cccs3)nc3ccccc23)CC1,2.25 µM (active) and 1.13 µM (active),–
CC(Nc1nc(-c2ccccc2F)nc2ccccc12)c1ccccc1 (stereo not given),3.66 µM (active),–

SMILES,Potency,"activity change, negative = inhibition"
O=S(=O)(c1cccc2ccccc12)N1CCN(c2nc(-c3cccs3)nc3ccccc23)CC1,0.819 µM (active),–
O=S(=O)(c1ccccc1Br)N1CCN(c2nc(-c3cccs3)nc3ccccc23)CC1,1.3 µM (active),–
Cc1ccc(S(=O)(=O)N2CCN(c3nc(-c4cnccn4)nc4ccccc34)CC2)cc1,–,-29.6% (inactive)
Cc1ccc(S(=O)(=O)N2CCN(c3ccnc(-c4cccs4)n3)CC2)cc1,9.19 µM (active),–
Cc1ccc(S(=O)(=O)N2CCN(c3nc(-c4ccc(C)s4)nc4ccccc34)CC2)cc1,3.26 µM (active),–
Cc1cccc(NC(=O)Nc2cccc(C#N)c2)n1,–,-2.1% (inactive)
Cc1ccc(CC(=O)Nc2cccc(C)n2)cc1,–,6.66% (inactive)
CCOCCCNc1nc(-c2ccccc2)nc2ccccc12,10.1 µM (active),–
c1ccc2c(NCC3CCCO3)nc(N3CCOCC3)nc2c1 (stereo not given),–,6.26% (inactive)
Cc1ccc(S(=O)(=O)N2CCN(c3nc(-c4cccnc4)nc4ccccc34)CC2)cc1,16.3 µM (active),–
S=C(NCCCc1cnc[nH]1)NCCCN(Cc1ccc(Cl)cc1)c1ccc(Br)cn1,1.16 µM (active),–
Cc1cc(C)cc(N(CC(=O)NC2CCC(C)CC2)S(=O)(=O)c2c(C)[nH]c(=O)[nH]c2=O)c1 (stereo not given),2.51 µM (active),–
Cc1ccc(S(=O)(=O)N2CCN(c3nc(C#N)nc4ccccc34)CC2)cc1,–,-15.6% (inactive)
O=S(=O)(c1ccc2c(c1)CCCC2)N1CCN(c2nc(-c3cccs3)nc3ccccc23)CC1,0.713 µM (active),–
CC(C)(C)C(=O)OCCNc1nc(-c2ccccc2)nc2ccccc12,1.42 µM (active),–
Cc1ccc(-c2nc(N3CCN(S(=O)(=O)c4ccc(F)cc4)CC3)c3ccc(Cl)cc3n2)cc1,–,-0.526% (inactive)
O=C(Nc1cc(Br)ccc1O)c1cnn2c(C(F)F)cc(C3CC3)nc12,–,7.23% (inactive)
O=S(=O)(c1cccc(F)c1)N1CCN(c2nc(-c3cccs3)nc3ccccc23)CC1,1.01 µM (active),–
O=C(NCCCc1cnc[nH]1)NCCCN(Cc1ccc(Cl)cc1)c1ccc(Br)cn1,1.01 µM (active),–
CCOC(=O)c1ccc(Nc2cc(C)nc(-c3ccccc3)n2)cc1,10.3 µM (active),–

# Source: PubChem BioAssay AID2590 (National Center for Advancing Translational Sciences (NCATS), 2010)
